Screening results: PubChem, Broad Institute
Only a selection was taken, and hits are over-represented in it overall.
PglD inh: C. jejuni PglD acetyltransferase inhibitors, primary screen, biochemical, DTNB colorimetric, single point. UDP-N-acetylbacillosamine N-acetyltransferase PglD (Campylobacter jejuni). purified PglD enzyme, DTNB colorimetric CoA detection. inhibition, % at 12.5 µM. 0.098% of 360,000 active. AID 602405, 2012; in the data active means inhibition above about 16%, passing the limit was not always enough; inconclusive means no clear call, values can overlap the other calls
Glyco luc inh: increase of ERlucT glycosylation luciferase signal, primary screen, N-linked glycosylation inhibitor project, D54 ERlucT cells, luminescence, set 2; 0.23% of 360,000 active; reporter increase, % at 12.5 µM; D54 ERlucT glycosylation luciferase reporter, 24 h; percent of 100 nM tunicamycin response;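 active means mean luciferase reporter signal, scaled so untreated is 0 and the glycosylation-blocking control 100, at or above a set limit in every replicate; inconclusive means mean reaches the limit but not every replicate does; inactive means mean below the limit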;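 further: luciferase carries N-glycosylation sites so blocking glycosylation raises the light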
DENV2 CPE rescue: inhibitors of DENV2 cytopathic effect, primary screen, cell-based, plate reader, single concentration | DENV2-infected cells, cytopathic effect rescue | CPE inhibition, % at 9.99 µM | 1.7% of 350,000 active; in the data active means CPE inhibition above about 20%, passing the limit was not always enough; inconclusive means no clear call, values can overlap the other calls; tested in BHK-21 cells
Rtt109 HAT inh: inhibitors of C. albicans Rtt109/Vps75 HAT, primary screen, biochemical, ThioGlo CoA-SH fluorescence, plate reader; Histone acetyltransferase RTT109 (Candida albicans (strain SC5314 / ATCC MYA-2876)), …; purified Rtt109/Vps75, 4 h; inhibition, % at 34.9 µM; 0.16% of 330,000 active; AID 540336, 2011;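 active means inhibition of at least 50% in every replicate; inconclusive means best replicate reaches 50% inhibition but some replicates fall short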
Target sequence (Q5AAJ8 whole entry, looked up): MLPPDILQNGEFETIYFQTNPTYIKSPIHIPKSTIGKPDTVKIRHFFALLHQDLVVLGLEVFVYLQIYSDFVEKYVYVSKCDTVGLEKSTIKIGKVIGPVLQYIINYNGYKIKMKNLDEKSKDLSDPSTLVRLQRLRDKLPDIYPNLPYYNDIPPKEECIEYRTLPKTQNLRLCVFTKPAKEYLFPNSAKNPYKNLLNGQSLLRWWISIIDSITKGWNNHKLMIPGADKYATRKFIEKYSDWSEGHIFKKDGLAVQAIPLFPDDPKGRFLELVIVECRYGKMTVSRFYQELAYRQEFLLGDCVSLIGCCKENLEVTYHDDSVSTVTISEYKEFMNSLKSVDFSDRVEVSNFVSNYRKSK
PglD inh SP: PglD acetyltransferase inhibitors, confirmation, biochemical, DTNB absorbance, single point, cherry-picked samples; inhibition, % at 20 µM; shares compounds with PglD inh; 320 tested, under 10 active; Purified C. jejuni PglD, DTNB absorbance 412 nm;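 active means mean inhibition across replicates of at least 20% with every single replicate also at 20% or more; inconclusive means mean inhibition at least 20% but some replicate falls below 20%; inactive means mean inhibition under 20% and not all replicates reach it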;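 further: initial rate of CoA release by acetyl transfer from AcCoA to the UDP-4-amino sugar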
Of the large screens only hits and unclear results are named; the others gave an inactive call (follow-up assays come after a bar, where shown).

CCOc1ccccc1NC(=O)N1CCCC1C(=O)Nc1ccc(-n2cnnn2)c(C)c1 (centres undefined)	PglD inh 25 (no result: DENV2 CPE rescue) | PglD inh SP inactive
CCN(C[C@H]1[C@@H](c2ccccc2)[C@@H](CO)N1C(C)=O)C(=O)c1ccccn1	none (no result: Glyco luc inh, Rtt109 HAT inh)
Fc1ccc(CNC(=S)NC2CCCCC2)cc1	PglD inh 34.8 (no result: DENV2 CPE rescue) | PglD inh SP inactive
COc1cc(CNCCc2c[nH]c3ccccc23)ccc1OCc1ccc(F)cc1	none (no result: DENV2 CPE rescue)
CCN1/C(=C/C=C/C=C/C=C/c2sc3ccccc3[n+]2CC)Sc2ccccc21	none
CNC(=O)CCCc1nc(-c2ccccc2Cl)no1	PglD inh 24 (no result: DENV2 CPE rescue) | PglD inh SP inactive
O=C(Nc1ccc(OCC(=O)N2CCOCC2)cc1)Nc1cccc(Cl)c1	none (no result: PglD inh)
O=C(CSC1=NC2(CCCCC2)N=C1c1ccccc1)Nc1ccc2c(c1)OCCO2	Rtt109 HAT inh 170
CCOc1ccc(NC(=O)NN2C(C)CCCC2C)cc1 (centres undefined)	PglD inh 20 | PglD inh SP inactive
COC(=O)c1cc(C)ccc1OCc1ccc([N+](=O)[O-])cc1	PglD inh 22.8, DENV2 CPE rescue inconclusive | PglD inh SP inactive
C[C@@H]1CN([C@@H](C)CO)C(=O)c2cc(NC(=O)C3CC3)ccc2O[C@H]1CN(C)C(=O)Nc1ccc2c(c1)OCO2	none (no result: Glyco luc inh, Rtt109 HAT inh)
CC(C)c1ccc(NC(=O)Nc2nc(C(C)N)cs2)cc1 (centres undefined)	none (no result: Rtt109 HAT inh)
Cc1c(C(=O)O)sc2nc(/C=C/c3cccc(O)c3)[nH]c(=O)c12	PglD inh 45 | PglD inh SP 79
CC1(C)C(=O)Nc2ccccc2N1C(=O)CSc1nnc2ccccn12	PglD inh 35.4 (no result: DENV2 CPE rescue) | PglD inh SP inactive
CC(=O)NN=C1CCC(c2ccccc2)CC1 (centres undefined)	none (no result: DENV2 CPE rescue)
CCC(OC(=O)CNS(=O)(=O)c1ccccc1)C(=O)c1ccccc1 (centres undefined)	PglD inh 20.1 | PglD inh SP inactive
COc1cccc(C(=O)NCc2nnc(SCC(=O)Nc3nccs3)n2-c2cccc(C)c2)c1	Rtt109 HAT inh 61 (no result: DENV2 CPE rescue)
O=C(O)CC1(CC(=O)Nc2ccc3c(c2)C(=O)OC3)CCCCC1	PglD inh 21.1 (no result: Rtt109 HAT inh) | PglD inh SP inactive
NC(N)=NN=C1CCC(c2ccccc2)CC1 (centres undefined)	PglD inh 25.2 | PglD inh SP inactive
CCOC(=O)CNC(=S)N(Cc1ccccc1)Cc1cccnc1	PglD inh 31.8 | PglD inh SP inactive
Nc1cc(=O)[nH]c(=S)n1-c1cccc(C(F)(F)F)c1	PglD inh 44.2 (no result: DENV2 CPE rescue) | PglD inh SP inactive
Cc1cccc2cc(C3CC(c4ccco4)=NN3C(=O)CCC(=O)O)c(Cl)nc12 (centres undefined)	PglD inh 23 | PglD inh SP inactive
Cn1c2ccccc2c2cc(/C=N/NC(=O)c3cc(O)cc(O)c3)ccc21	none
Cc1ccc(C(=O)COC(=O)c2cc(Cl)nc3ccccc23)cc1	none (no result: DENV2 CPE rescue)
C[C@@H]1CN([C@H](C)CO)C(=O)Cc2cc(NC(=O)C3CC3)ccc2O[C@H]1CN(C)Cc1ccccc1	none (no result: Glyco luc inh, Rtt109 HAT inh)
Cc1cc(C)c(NC(=O)Cn2nnc(C(=O)NCc3cccs3)c2N)c(C)c1	none (no result: DENV2 CPE rescue)
CC1CCN(C(=O)COc2ccc(S(=O)(=O)N3CCCC3)cc2)CC1	none
CCOc1ccc(NC(=S)NN2C(C)CCCC2C)cc1 (centres undefined)	none (no result: DENV2 CPE rescue)
C[C@H]1CN([C@@H](C)CO)C(=O)c2cc(C3=CCCC3)cnc2O[C@@H]1CN(C)C(=O)CN1CCOCC1	none (no result: Glyco luc inh, Rtt109 HAT inh)
COCC(=O)N1CC(=O)N2[C@H](CO)[C@H](c3ccc(Br)cc3)[C@@H]2C1	none (no result: PglD inh, Glyco luc inh, Rtt109 HAT inh)
COC(=O)c1ccc(COc2ccc(C)cc2[N+](=O)[O-])o1	none
CO[C@@H]1CN(C)C(=O)c2ccc(NS(C)(=O)=O)cc2OC[C@H](C)N(CCC(F)(F)F)C[C@H]1C	none (no result: Glyco luc inh, Rtt109 HAT inh)
COC(=O)[C@@](C)(O)C1(C(=O)SC(C)(C)C)CC1	DENV2 CPE rescue 130.0
CC=Cc1ccc2n(c1=O)C[C@@H]1[C@@H](CO)[C@H](C(=O)NCc3cccc(F)c3)[C@H]2N1S(C)(=O)=O (mixture of isomers)	none (no result: Glyco luc inh, Rtt109 HAT inh)
CCOc1ccc(N2CC(C(=O)NCCc3ccc(S(N)(=O)=O)cc3)CC2=O)cc1 (centres undefined)	PglD inh 30.7 | PglD inh SP inconclusive
O=C(NC1CCS(=O)(=O)C1)/C(=C/c1ccc(Cl)cc1)NC(=O)c1ccccc1 (centres undefined)	PglD inh 75.9 | PglD inh SP inactive
CN1CCN(C(=O)c2cc3c(c(-c4cccc(Br)c4)n2)[C@@H](CCO)N(S(=O)C(C)(C)C)C3)CC1 (some centres undefined)	none (no result: Rtt109 HAT inh)
C[C@@H]1CN([C@H](C)CO)C(=O)c2cc(NC(=O)Cc3ccccc3)ccc2O[C@@H](C)CCCCO[C@H]1CN(C)Cc1ccccc1	DENV2 CPE rescue inconclusive (no result: Glyco luc inh, Rtt109 HAT inh)
COc1cccc(-c2cnc3c(c2)C(=O)N([C@H](C)CO)C[C@@H](C)[C@H](CN(C)C(=O)CN(C)C)O3)c1	none (no result: Glyco luc inh, Rtt109 HAT inh)
COc1ccc2c3c(n(C)c2c1)[C@@H](CO)N(S(C)(=O)=O)CC31CN(C(=O)c2ccccn2)C1	DENV2 CPE rescue 34 (no result: PglD inh, Glyco luc inh, Rtt109 HAT inh)
O=C(c1ccc2c(c1)OCO2)N1CC(=O)N2[C@@H](CO)[C@@H](c3ccc(C#Cc4ccccc4)cc3)[C@@H]2C1	none (no result: PglD inh, Glyco luc inh, Rtt109 HAT inh)
COc1ccc(S(=O)(=O)Nc2ccc3c(c2)C(=O)N([C@@H](C)CO)C[C@H](C)[C@H](CN(C)Cc2ccncc2)OCCCC[C@@H](C)O3)cc1	none (no result: Glyco luc inh, Rtt109 HAT inh)
COc1cnc(-c2cccc(C(F)(F)F)c2)c(NC(=O)c2cc3ccccc3s2)n1	PglD inh 30.0 (no result: Rtt109 HAT inh) | PglD inh SP inactive
COc1ccc2nc(Cl)c(C3CC(c4ccco4)=NN3C(=O)CCC(=O)O)cc2c1 (centres undefined)	none (no result: PglD inh, DENV2 CPE rescue)
COc1cccc(-c2ccc3c(c2)[C@@H]2[C@@H](CCN2C(=O)c2ccccn2)[C@@H](CO)N3C)c1	none (no result: Glyco luc inh, Rtt109 HAT inh)
Cc1cccc(NC(=O)CN(C)C(=O)C2CC2)c1C	PglD inh 22.1 | PglD inh SP inactive
Nc1n[nH]c(-c2ccccc2)c1-c1ccccc1	PglD inh 32.5 | PglD inh SP inactive
COc1ccc(S(=O)(=O)N2CCN(C(=O)C3CC3)CC2)cc1Br	PglD inh 42, DENV2 CPE rescue inconclusive | PglD inh SP inactive
COC(=O)c1cccc(NC(=S)NCCC2=CCCCC2)c1	PglD inh 66 (no result: DENV2 CPE rescue) | PglD inh SP inactive
CC1(C)C[C@H]2C3=CCC4[C@@]5(C)CC[C@H](O)[C@](C)(CO)C5CC[C@@]4(C)[C@]3(C)CC[C@@]2(C)[C@H](O)[C@@H]1O (some centres undefined)	none
